Source: publication PMC5540273 (PLoS ONE, 2017)

How the values were obtained:
Details in all cases: concentration: 1 μM, replicates: in singlicate; n = 1
FGFR1 = test system: FGFR1
FGFR2 = test system: FGFR2
FGFR3 = test system: FGFR3
FGFR4 = test system: FGFR4
FGR = test system: FGR
FLT1 = test system: FLT1
FLT3-autoinhibited = test system: FLT3-autoinhibited
FLT3 = test system: FLT3
FLT4 = test system: FLT4
FRK = test system: FRK
FYN = test system: FYN
GAK = test system: GAK
GCN2(Kin.Dom.2,S808G) = test system: T1, GCN2(Kin.Dom.2,S808G)
T1 construct: gene EIF2AK4

GRK1 = test system: GRK1
GRK2 = test system: T2, GRK2
T2 construct: gene ADRBK1

GRK3 = test system: T3, GRK3
T3 construct: gene ADRBK2

GRK4 = test system: GRK4
GRK7 = test system: GRK7
GSK3A = test system: GSK3A
GSK3B = test system: GSK3B
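Also: KINOMEscan kinase panel screen.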

Row | Structure (SMILES) | %Inh (FGFR1) [%] | %Inh (FGFR2) [%] | %Inh (FGFR3) [%] | %Inh (FGFR4) [%] | %Inh (FGR) [%] | %Inh (FLT1) [%] | %Inh (FLT3-autoinhibited) [%] | %Inh (FLT3) [%] | %Inh (FLT4) [%] | %Inh (FRK) [%] | %Inh (FYN) [%] | %Inh (GAK) [%] | %Inh (GCN2(Kin.Dom.2,S808G)) [%] | %Inh (GRK1) [%] | %Inh (GRK2) [%] | %Inh (GRK3) [%] | %Inh (GRK4) [%] | %Inh (GRK7) [%] | %Inh (GSK3A) [%] | %Inh (GSK3B) [%]
1 | Cl.Cl.NCC(NCc1ccc(-c2ccnc3[nH]ccc23)s1)c1ccccc1 (stereo not shown) [GSK1321565] | 4 | 0 | 19 | 1 | 23 | 18 | 12 | 75 | 5 | 0 | 0 | 34 | 0 | 50 | 0 | 37 | 82 | 83 | 0 | 0
2 | CNC(=O)c1ccccc1Nc1nc(Nc2ccc(N3CCOCC3)cc2)ncc1Cl.Cl [GSK1576028] | 99.7 | 97.2 | 99 | 92.3 | 98.1 | 89 | 96.2 | 99.3 | 99.9 | 86 | 98.3 | 96.9 | 100 | 15 | 13 | 0 | 84 | 3 | 76 | 72
3 | Cc1ccc(C(=O)Nc2ccc(Nc3ccnc4cc(-c5nccs5)ccc34)cc2O)cc1.Cl [GW494702] | 0 | 35 | 13 | 0 | 73 | 14 | 0 | 14 | 0 | 67 | 25 | 10 | 0 | 17 | 0 | 41 | 17 | 0 | 0 | 7
4 | c1ccc(Oc2ccc(Nc3ccnc4cc(-c5ccc(CNCCN6CCOCC6)o5)ccc34)cc2)nc1 [GW567145] | 0 | 4 | 10 | 0 | 68 | 3 | 8 | 91 | 0 | 13 | 57 | 82 | 0 | 0 | 0 | 48 | 0 | 0 | 6 | 0
5 | Cc1occc1-c1ncc(OC[C@@H](N)Cc2c[nH]c3ccccc23)cc1-c1ccc2[nH]nc(C)c2c1.O=C(O)C(F)(F)F [GSK682037] | 6 | 0 | 1 | 0 | 77 | 11 | 0 | 0 | 3 | 57 | 86 | 82 | 0 | 3 | 0 | 0 | 62 | 43 | 64 | 55
